Most compounds without a hit are left out; they make up all but 4.2% or so of the library.
CCHF vOTU inh: CCHFV vOTU protease inhibition | Pep-AMC fluorescence | 370,000 tested, 0.55% active | inhibition, % at 11.5 µM; further: 0% = vehicle wells with enzyme and 100% = no enzyme wells
GDH-TPI inh: GDH-TPI coupled enzyme inhibition counter-screen | GDH-TPI coupled enzyme counterscreen, NADH absorbance | inhibition, % at 4.8 µM | 360,000 tested, 1.2% active;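 further: 0% = DMSO wells and 100% = wells lacking the enzyme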
Mtb FBA inh: Mtb fructose-bisphosphate aldolase inhibition; P9WQA3; 360,000 tested, 2.3% active; AID 588726; inhibition, % at 1 µM; purified M. tuberculosis FBA, fluorescence read-out; in the data active means inhibition above about 27%;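 further: 0% = vehicle and 100% = reference inhibitor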
Target sequence (P9WQA3 whole entry, looked up): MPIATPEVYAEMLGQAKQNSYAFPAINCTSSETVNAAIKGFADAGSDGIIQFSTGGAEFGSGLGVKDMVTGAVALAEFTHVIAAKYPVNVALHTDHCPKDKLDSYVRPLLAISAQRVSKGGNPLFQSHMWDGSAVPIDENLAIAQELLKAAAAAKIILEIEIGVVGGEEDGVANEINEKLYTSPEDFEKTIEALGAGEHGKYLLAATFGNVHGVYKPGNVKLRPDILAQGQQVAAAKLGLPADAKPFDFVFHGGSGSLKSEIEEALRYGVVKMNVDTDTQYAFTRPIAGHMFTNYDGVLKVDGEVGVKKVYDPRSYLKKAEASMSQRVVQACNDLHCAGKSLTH
RecA splice inh: inhibitors of M. tuberculosis RecA intein splicing; 290,000 tested, 0.75% active; inhibition, % (no concentration beside the values); P9WHJ3; cell-free RecA intein splicing, fluorescence; in the data active means inhibition above about 30%;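 further: 0% = vehicle wells and 100% = reference inhibitor control wells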
Numbers without * were called inactive. Unless noted, no stated cut-off is given here; in the data, active means inhibition above about 30%; inactive means the rest.

What do the screens show for `c1ccc2c(c1)NC1(CCCCC1)n1c-2nc2ccccc21`?
CCHF vOTU inh: -258.5; GDH-TPI inh: 12.5; Mtb FBA inh: 152.9*; RecA splice inh: -26.7

Results for O=C(/C=C/c1cn(-c2ccccc2)nc1-c1cccnc1)N1CCCC1 ?
CCHF vOTU inh: 4.5; GDH-TPI inh: 3.5; Mtb FBA inh: 1.1; RecA splice inh: -1.4

Results for Cc1cc(=O)oc2c(CN3CCCCC3)c(O)c(Cl)cc12 ?
CCHF vOTU inh: -212.7; GDH-TPI inh: 1.9; Mtb FBA inh: active; RecA splice inh: -116.5

Results for O=C(C(=O)N1CCN(C/C=C/c2ccccc2)CC1)c1ccccc1 ?
CCHF vOTU inh: 12.8

What do the screens show for `CCCCN1C=C(C(=O)OC)C(c2ccccc2C(F)(F)F)C(C(=O)OC)=C1`?
CCHF vOTU inh: -9.6; GDH-TPI inh: 2.9; Mtb FBA inh: 14.2; RecA splice inh: -35.5

What do the screens show for `Cc1cc(=S)[nH]c(=S)[nH]1`?
CCHF vOTU inh: -9.9; GDH-TPI inh: 35.4*; Mtb FBA inh: -1.1; RecA splice inh: -3.2

How did COc1ccc(-c2ccc(C(=O)NCC3CCOCC3)c3occc23)c(C)c1 do in these assays?
CCHF vOTU inh: 1.2; GDH-TPI inh: -4.4; Mtb FBA inh: 131.9*

Results for Cc1ccc(Cn2ncc(Cl)c(Cl)c2=O)cc1 ?
CCHF vOTU inh: -1.2; GDH-TPI inh: -5.8; Mtb FBA inh: 2.1; RecA splice inh: 38.1*

How did Cc1c(C)c2c(OCC(=O)N3CCC(O)CC3)cc3c(c2oc1=O)CCC(C)(C)O3 do in these assays?
CCHF vOTU inh: -233.8; GDH-TPI inh: 31.4*; Mtb FBA inh: active

What do the screens show for `COc1ccc2c(CC(=O)NC(Cc3ccc(Cl)cc3)C(=O)O)cc(=O)oc2c1C` (centres undefined)?
CCHF vOTU inh: -93.8; GDH-TPI inh: 9.9; Mtb FBA inh: 121.0*; RecA splice inh: -3.3

How did CCC(C)NC(=O)c1ccc(C)c(NC(=O)C2=C(C)OCCS2)c1 (centres undefined) do in these assays?
CCHF vOTU inh: -5.1; GDH-TPI inh: 6.3; Mtb FBA inh: 1.8; RecA splice inh: -0.5

How did CCOC(=O)C(C)N1N=C(/C=C/c2ccc(C)cc2)CCC1=O (centres undefined) do in these assays?
CCHF vOTU inh: 6.3; GDH-TPI inh: 38.8*; Mtb FBA inh: -3.6; RecA splice inh: 6.8

Results for CCCCNC(=O)c1cc2c(-c3ccc(Cl)cc3)nn(C)c2s1 ?
CCHF vOTU inh: 11.4; GDH-TPI inh: 2.4; Mtb FBA inh: 16.1

How did CCc1nc2ccc(C(=O)NCc3cccs3)cn2c1N(CC)CCN(C)C do in these assays?
CCHF vOTU inh: -5.1; GDH-TPI inh: 13.3; Mtb FBA inh: 3.2

Results for COc1cc(/C=N/NC(=O)c2ccc(-n3cccc3)cc2)ccc1O ?
CCHF vOTU inh: 3.2; GDH-TPI inh: 43.4*; Mtb FBA inh: -2.3; RecA splice inh: -2.4

Results for CCOC(=O)Cc1csc(NC(=O)c2cnc3sc(C)cn3c2=O)n1 ?
CCHF vOTU inh: 12.0; GDH-TPI inh: 53.9*; Mtb FBA inh: -2.3; RecA splice inh: 1.0

How did N#C/C(=C\c1cccc(O)c1)C(=O)O do in these assays?
CCHF vOTU inh: 1.0; GDH-TPI inh: 16.1; Mtb FBA inh: 0.2

What do the screens show for `COc1ccc(NC(=O)C2CC(=O)N(Cc3ccco3)C2)cc1Cl` (centres undefined)?
CCHF vOTU inh: 8.0; GDH-TPI inh: 3.9; Mtb FBA inh: -1.0

Results for O=S(=O)(c1ccccc1)N1N=C(c2cccs2)CC1c1ccc(Br)cc1 (centres undefined) ?
CCHF vOTU inh: 9.7; GDH-TPI inh: 8.1; Mtb FBA inh: 9.2; RecA splice inh: -1.5

How did C/C(=N\NC(=O)c1ccc(Cl)cc1)c1cccs1 do in these assays?
CCHF vOTU inh: 3.1; GDH-TPI inh: 41.5*; Mtb FBA inh: 2.6; RecA splice inh: 0.5

Results for C(=C\c1ccccc1)/C=N/Nc1nc(N2CCOCC2)nc(N2CCOCC2)n1 ?
CCHF vOTU inh: 9.7; GDH-TPI inh: 47.1*; Mtb FBA inh: -2.3; RecA splice inh: -3.0

What do the screens show for `Cc1csc2ncc(C(=O)NCc3ccc4c(c3)OCO4)c(=O)n12`?
RecA splice inh: -4.6

Results for O=C(Nc1cccc(O)c1)c1cc(-c2cccs2)on1 ?
CCHF vOTU inh: -0.4; GDH-TPI inh: -5.7; Mtb FBA inh: 164.8*; RecA splice inh: 3.2

How did CNc1cncc(-c2ccccc2NC(C)=O)n1 do in these assays?
CCHF vOTU inh: -22.6; GDH-TPI inh: 11.5; Mtb FBA inh: 18.8

Results for OC[C@@H]1CN(C2CCCC2)C[C@H](n2cnc3c(NC4CC4)ncnc32)O1 ?
CCHF vOTU inh: -5.5; GDH-TPI inh: 9.8; Mtb FBA inh: -1.2

What do the screens show for `COc1cc(/C=C(\C#N)C(N)=O)ccc1OS(=O)(=O)c1ccc(C)cc1`?
CCHF vOTU inh: -15.4; GDH-TPI inh: 13.2; Mtb FBA inh: -1.2; RecA splice inh: 11.2

What do the screens show for `Cc1cc(C(=O)N2CCCc3ccccc32)ccc1[N+](=O)[O-]`?
CCHF vOTU inh: 6.8; GDH-TPI inh: 4.5; Mtb FBA inh: 0.3; RecA splice inh: 1.3

What do the screens show for `COc1cc(/C=C/C(=O)OCC(=O)Nc2ccc([N+](=O)[O-])cc2)ccc1O`?
CCHF vOTU inh: -3.3; GDH-TPI inh: 68.3*; Mtb FBA inh: -2.7; RecA splice inh: 4.3

Results for COC(=O)[C@@]1(Cc2ccc(F)cc2)[C@H]2c3cc(C(=O)N4CCCC4)n(Cc4ccc(C)o4)c3C[C@H]2CN1C(=O)c1ccccc1 ?
CCHF vOTU inh: 6.6

How did CCc1nnc(NC(=O)CN2CCN(Cc3cccc(OC)c3)CC2)s1 do in these assays?
CCHF vOTU inh: -13.2; GDH-TPI inh: -2.9; Mtb FBA inh: 1.0; RecA splice inh: -2.3

What do the screens show for `Cc1cc(N2CCN(C)CC2)nc2ccc(NC(=O)CCC3CCCC3)cc12`?
CCHF vOTU inh: -9.1; GDH-TPI inh: -4.1; Mtb FBA inh: 5.2; RecA splice inh: 0.1

How did COc1cc(OC)c2cc(C(=O)N/N=C/c3cccc(OC)c3O)[nH]c2c1 do in these assays?
CCHF vOTU inh: -11.3; GDH-TPI inh: 43.0*; Mtb FBA inh: 6.2; RecA splice inh: 2.9

How did Cc1noc(C)c1C(C)C1=CCCCC1 (centres undefined) do in these assays?
CCHF vOTU inh: -0.3

How did COCc1cccc(C(=O)NC(c2ccccc2)c2ccccc2)c1 do in these assays?
CCHF vOTU inh: 3.2; GDH-TPI inh: -7.4; Mtb FBA inh: 1.2; RecA splice inh: -1.1

Results for CCN(CC)CCNC(=O)c1nn(-c2ccc(Cl)cc2)c2c1CCc1cc(OC)ccc1-2 ?
CCHF vOTU inh: 0.8; GDH-TPI inh: 0.9; Mtb FBA inh: 15.9

How did CC(C)[C@H](NC(=O)c1ccco1)C(=O)N(C)Cc1ccc(C(F)(F)F)cc1 do in these assays?
CCHF vOTU inh: -1.9; GDH-TPI inh: -6.0; Mtb FBA inh: 1.3

How did CC(C)(C)OC(=O)NCCCCCNC(=O)c1[nH]cnc1C(=O)NC1CCN(C(=O)OC(C)(C)C)CC1 do in these assays?
CCHF vOTU inh: 13.5; GDH-TPI inh: -8.6; Mtb FBA inh: -0.4

What do the screens show for `COc1ccc(/C=N/Nc2cc(C)nc(N3CCOCC3)n2)c(OC)c1`?
CCHF vOTU inh: -1.1; GDH-TPI inh: 47.6*; Mtb FBA inh: -2.9; RecA splice inh: -1.0

Results for CN(Cc1ccccc1)C(=O)OCc1cn(Cc2cccc(F)c2F)nn1 ?
CCHF vOTU inh: -2.3

How did COc1ccc(-c2c(C#Cc3ccsc3)c3ccccc3n2C)cc1 do in these assays?
CCHF vOTU inh: 7.9; GDH-TPI inh: 11.9; Mtb FBA inh: 2.9; RecA splice inh: -0.3

Source: PubChem
